Keap1 Nrf2 FP – Keap1-Nrf2 protein-protein interaction inhibitors, primary screen, biochemical, fluorescence polarization, single point | Kelch-like ECH-associated protein 1 (Homo sapiens), Q14145 | Keap1 Kelch-Nrf2 peptide fluorescence polarization, 1536-well | inhibition, % at 9.4 µM | 340,000 compounds, 0.15% hits; in the data active = inhibition above about 12%;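 note: human Keap1 Kelch domain with fluorescein labeled Nrf2 9mer peptide probe; higher means more block of Keap1 binding to Nrf2 peptide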
Target sequence (Q14145 whole entry, looked up, the tested form may be a part): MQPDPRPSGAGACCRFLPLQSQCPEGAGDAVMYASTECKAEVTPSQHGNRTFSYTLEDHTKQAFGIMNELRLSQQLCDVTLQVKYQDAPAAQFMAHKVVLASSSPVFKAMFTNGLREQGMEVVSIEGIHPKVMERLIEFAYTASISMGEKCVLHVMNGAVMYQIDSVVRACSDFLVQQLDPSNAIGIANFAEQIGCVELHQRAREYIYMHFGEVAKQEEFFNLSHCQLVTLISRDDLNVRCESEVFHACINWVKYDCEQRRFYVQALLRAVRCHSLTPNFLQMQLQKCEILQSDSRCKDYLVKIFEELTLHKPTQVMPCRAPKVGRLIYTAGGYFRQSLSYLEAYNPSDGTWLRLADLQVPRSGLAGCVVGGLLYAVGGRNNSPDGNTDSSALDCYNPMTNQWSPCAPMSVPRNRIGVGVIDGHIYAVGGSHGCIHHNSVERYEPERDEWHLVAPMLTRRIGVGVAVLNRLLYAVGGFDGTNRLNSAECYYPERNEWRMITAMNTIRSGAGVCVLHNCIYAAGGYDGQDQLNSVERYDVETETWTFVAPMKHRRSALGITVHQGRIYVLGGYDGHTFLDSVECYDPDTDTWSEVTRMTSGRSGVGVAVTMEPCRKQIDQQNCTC
E coli Lon inh – inhibitors of E. coli Lon protease, primary screen, biochemical, fluorescence polarization; P0A9M0; purified E. coli Lon protease; inhibition, % at 7.94 µM; 360,000 compounds, 0.42% hits; AID 602123, 2011; in the data active = inhibition above about 13%, passing the limit was not always enough
Cardiac RTF inh – cardiac RTF calcium sensitivity inhibitors, primary screen, biochemical, IANBD-TnC fluorescence, EC70 calcium; AID 493244, 2011; 340,000 compounds, 0.12% hits; Troponin I, cardiac muscle (Homo sapiens) + Troponin T, cardiac muscle (Homo sapiens) + …; IANBD-labeled cardiac RTF, Ca2+ fluorescence; inhibition, % at 7.15 µM;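 active = inhibition above the mean inhibition of all tested compounds plus 3 SD, cut at about 17% in these data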;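 note: assay run at fixed EC70 calcium of 1.6 mM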
LANA DNA inh – inhibitors of KSHV C-LANA binding to DNA, primary screen, biochemical, fluorescence polarization, FAM-LBS DNA, MBP-C-LANA, single point; AID 504423, 2011; 340,000 compounds, 0.078% hits; inhibition, % at 9 µM; Kaposi's sarcoma herpesvirus LANA C-terminal domain (residues 932-1162) DNA binding;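 active = highest replicate inhibition at or above 60% at 9 µM, even if other replicates fall short; inactive = all replicates below 60% inhibition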
RTF Ca sens act – cardiac RTF calcium sensitivity activators, primary screen, biochemical, IANBD-TnC fluorescence, EC20 calcium; Troponin I, cardiac muscle (Homo sapiens) + Troponin T, cardiac muscle (Homo sapiens) + …; IANBD-labeled TnC RTF fluorescence at EC20 calcium; 0% EC20 calcium, 100% full calcium; activation, % at 7.2 µM; 340,000 compounds, 0.24% hits;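 active = activation above the mean over all tested compounds plus 3 SD, cut at about 30% in these data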;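 note: rise in fluorescence read as greater calcium sensitivity of cardiac thin filaments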
eLon confirm – E. coli Lon protease inhibitor retest, confirmation, biochemical, fluorescence polarization; shares compounds with E coli Lon inh; purified E. coli Lon; inhibition, % at 7.94 µM; 1,400 compounds, 31% hits; AID 602230, 2012; in the data active = inhibition above about 16%
Of the large screens only hits and unclear results are named; the others gave an inactive call (follow-up assays come after a bar, where shown); ! = not active in a repeat. Rows were chosen to be rich in hits. Some 0.82% of all compounds tested hit in one or more screens of this group.

CCOC(=O)[C@]12CCC=C1N(Cc1cccc3ccccc13)C(=O)[C@H](CC(=O)NCC1CCCCC1)C2	none (no result: Keap1 Nrf2 FP, Cardiac RTF inh, LANA DNA inh, RTF Ca sens act)
Cc1cccc(S(=O)(=O)NC(=O)C2(C)CCN2C(=O)CCC2CCCC2)c1 (stereo not given)	none (no result: Keap1 Nrf2 FP, Cardiac RTF inh, LANA DNA inh, RTF Ca sens act)
CN1C=CC(C(C(N)=O)c2ccccc2)c2ccccc21 (stereo not given)	none (no result: Keap1 Nrf2 FP, Cardiac RTF inh, LANA DNA inh, RTF Ca sens act)
O=C(COC(=O)C1=Cc2ccccc2OC1)NCc1ccc(F)cc1	E coli Lon inh 31 | eLon confirm inactive
Cc1ccc(OCC(=O)N2CCN(S(C)(=O)=O)CC2)cc1	E coli Lon inh 50 | eLon confirm inactive
CCCCNc1nc2ccccc2n1CC(=O)Nc1c(C)cccc1CC	E coli Lon inh 25 | eLon confirm inactive
CCOc1cc(/C=N/NC(=O)c2ccc(-c3csc(Nc4ccc(C)cc4)n3)cc2)ccc1OCC(=O)O	none (no result: Cardiac RTF inh, RTF Ca sens act)
CC1CCN(C(=O)C(=O)c2cn(CC(=O)N3CCCCCC3)c3ccccc23)CC1	none
O=C(NCCCN1CCC(Cc2ccccc2)CC1)C1CCN(S(=O)(=O)N2CCC3(CC2)OCCO3)CC1	none
C=CC[C@H](CC(=O)N(CCO)Cc1ccccc1)C(=O)N[C@@H](COC(=O)[C@@H](CC=C)CC(=O)OC(C)(C)C)Cc1c[nH]c2ccccc12	E coli Lon inh 21 | eLon confirm inactive
N#CC(CCc1ccc([N+](=O)[O-])cc1)(CCc1ccc([N+](=O)[O-])cc1)C(N)=O	E coli Lon inh 52 | eLon confirm 31
O=C1C(=Cc2cccn2-c2ccc(O)cc2)C(=O)c2ccccc21	none
Cc1noc(C)c1Cn1c(C)c(C(=O)NCc2ccc3c(c2)OCCO3)sc1=O	none (no result: Keap1 Nrf2 FP, Cardiac RTF inh, LANA DNA inh, RTF Ca sens act)
CN1CCCC(CC2c3ccccc3Sc3ccccc32)C1 (stereo not given)	none
Cc1ccc(S(=O)(=O)N2CC(O)C[C@H]2C(=O)OCC(=O)c2ccccc2)cc1 (stereo not given in full)	none
Cc1cc(C)n2nc(SCc3cc(=O)oc4ccc5ccccc5c34)nc2n1	E coli Lon inh 14 | eLon confirm inactive
O=C(c1ccco1)N1CCN(C(=O)c2ccc(Br)o2)CC1	none (no result: Keap1 Nrf2 FP, Cardiac RTF inh, LANA DNA inh, RTF Ca sens act)
Clc1ccc(/C=N/c2c(-c3ccco3)nc3ccccn23)cc1	E coli Lon inh 26 | eLon confirm inactive
O=c1oc2ccccc2c(O)c1Sc1c(O)c2ccccc2oc1=O	E coli Lon inh 28 | eLon confirm 35
COc1ccc(N(CC(O)CN2CCOCC2)S(=O)(=O)c2ccc(C)cc2)cc1 (stereo not given)	none
CCOC(=O)c1[nH]cnc1N=Nc1c(O)ccc2ccccc12	E coli Lon inh 44 | eLon confirm 76
Cc1ccc(OC(C)C(=O)N2CCc3ccccc32)c([N+](=O)[O-])n1 (stereo not given)	none (no result: Keap1 Nrf2 FP, Cardiac RTF inh, LANA DNA inh, RTF Ca sens act)
CC(C)N1C(=O)C(=O)N(CC(=O)N2CCc3ccccc32)C1=O	none
Cc1onc(-c2c(F)cccc2Cl)c1C(=O)ONC(=O)c1ccco1	E coli Lon inh 17 | eLon confirm inactive
CC(=O)OCC(=O)Nc1ccc(C(C)=O)cc1	E coli Lon inh 28 | eLon confirm inactive
COCCN(C(=O)C1=COCCO1)c1c(N)n(Cc2ccccc2)c(=O)[nH]c1=O	E coli Lon inh 28 | eLon confirm inactive
COc1cc(CN(C)CC2CCCN(CCc3ccc(F)cc3)C2)c(Cl)cc1O (stereo not given)	none
COc1ccc(-c2c(C(=O)c3ccc(Br)cc3)[nH]c(N)c2C(=O)c2ccccc2)cc1OC	none (no result: Keap1 Nrf2 FP, Cardiac RTF inh, LANA DNA inh, RTF Ca sens act)
CCC(C)[C@H](NC(=O)NCCC1=CCCCC1)C(=O)OC (stereo not given in full)	none
CC(=O)OCCn1c2nc(=O)[nH]c(=O)c-2nc2cc(C)c(C)cc21	Keap1 Nrf2 FP 156, E coli Lon inh active, LANA DNA inh 163, RTF Ca sens act active | eLon confirm active
COCCNc1nc(Nc2ccc(Cl)cc2F)c2sccc2n1	none (no result: Keap1 Nrf2 FP, Cardiac RTF inh, LANA DNA inh, RTF Ca sens act)
COc1cc(C)c2c(c1C=O)Oc1c(c(C)c(O)c3c1C(O)OC3=O)OC2=O (stereo not given)	E coli Lon inh 57 | eLon confirm 16
CNc1c2cccc(C)c2nc2c(C(=O)NCCN(C)C)cccc12	E coli Lon inh 178.5, LANA DNA inh 60.8 | eLon confirm 195.2
Cc1ccc(S(=O)(=O)N(C)c2ccc(C(=O)NCC(c3ccccc3)N3CCCC3)cc2)cc1 (stereo not given)	none (no result: Keap1 Nrf2 FP, Cardiac RTF inh, LANA DNA inh, RTF Ca sens act)
CCCCN(C(=O)c1ccc([N+](=O)[O-])o1)c1c(N)n(CC(C)C)c(=O)[nH]c1=O	E coli Lon inh 40 | eLon confirm 29
COc1ccc(C(C(=O)NC2CCCC2)N(CC2CCCO2)C(=O)Cn2nnc(-c3ccc(C)o3)n2)cc1 (stereo not given)	E coli Lon inh 18 | eLon confirm inactive
CC(C)CNc1ncnc2c1ncn2[C@H]1CN(CCc2ccccc2)C[C@@H](CO)O1	none (no result: Keap1 Nrf2 FP, Cardiac RTF inh, LANA DNA inh, RTF Ca sens act)
CCN(C(=O)c1coc(=O)c(Br)c1)c1ccc2c(c1)OCO2	E coli Lon inh 21 | eLon confirm inactive
N#Cc1cccc(NC(=O)c2cc(C3CCCCN3C(=O)c3cccs3)on2)c1 (stereo not given)	E coli Lon inh 15 (no result: Keap1 Nrf2 FP, Cardiac RTF inh, LANA DNA inh, RTF Ca sens act) | eLon confirm inactive
CCOc1ccc(-n2c(Cc3cc(=O)[nH]c(=O)[nH]3)nnc2SCC(=O)OC)cc1	E coli Lon inh 16 | eLon confirm inactive
COc1ccc(Cc2c(-c3ccc(C)cc3)nc3cc(C)c(Br)c(C)n23)c(C)c1	none (no result: Keap1 Nrf2 FP, Cardiac RTF inh, LANA DNA inh, RTF Ca sens act)
COc1ccc(/C=C2/CCC(CN3CCOCC3)C2=O)cc1 (stereo not given)	none
Cn1c(=O)cc2c3c(c(N4CCCCC4)ccc31)C(=O)c1ccccc1-2	E coli Lon inh active (no result: Keap1 Nrf2 FP, Cardiac RTF inh, LANA DNA inh, RTF Ca sens act) | eLon confirm 73
COC(=O)C1(C)CCCC2(C)c3cc(OC)ccc3C(=O)C(Br)C12 (stereo not given)	none (no result: Keap1 Nrf2 FP, Cardiac RTF inh, LANA DNA inh, RTF Ca sens act)
CCOc1ccc(-c2c[n+](=O)c3c(n2[O-])CCCC3)c(OCC)c1	E coli Lon inh 68 | eLon confirm inactive
CC(C)N1CCC(C)(C(=O)Nc2cc(-c3ccccc3)nn2C)C1 (stereo not given)	none (no result: Keap1 Nrf2 FP, Cardiac RTF inh, LANA DNA inh, RTF Ca sens act)
COc1ccc(S(=O)(=O)N2CCOCC2)cc1NC(=O)Cc1ccc(F)cc1	none (no result: Keap1 Nrf2 FP, Cardiac RTF inh, LANA DNA inh, RTF Ca sens act)
COc1ccc(N=NC2=C(O)CC(C)(C)CC2=O)c(OC)c1	E coli Lon inh 22.3 | eLon confirm inactive
COc1ccc(N2CCN(CC(=O)N3c4ccccc4CC3C)CC2)cc1 (stereo not given)	E coli Lon inh 18.1 | eLon confirm inactive
Cc1cc2oc(=O)cc(CN3CCN(C/C=C/c4ccccc4)CC3)c2cc1O	E coli Lon inh 22 | eLon confirm inactive
CCOc1nc(N2CCCCC2)nc(-n2cc(-c3ccccc3)nn2)n1	E coli Lon inh 16 | eLon confirm inactive
CC(=O)Nc1ccc(NC(=O)[C@H](C)NC(=O)c2ccco2)cc1	E coli Lon inh 53 | eLon confirm inactive
CCc1cccc(C)c1NC(=O)Cn1c(NCCO)nc2ccccc21	none
O=C(CN1CCCCCC1)N/N=C/c1ccc(Cl)c(Cl)c1	none
Cc1ccc(C(=O)NC(=S)Nn2cnnc2)cc1	none
CS(=O)(=O)Nc1cccc(NC(=O)C2Cc3c(-c4ccccc4)ccnc3O2)c1 (stereo not given)	none (no result: Keap1 Nrf2 FP, Cardiac RTF inh, LANA DNA inh, RTF Ca sens act)
O=C(NCCc1ccncc1)Nc1ccc(F)cc1	none

Screening data (PubChem BioAssay)
